Assay results taken from article PMC11062922 (Nature Chemical Biology, 2023).
Where two headings read alike, the source gives them in different places.

Experiments:
CDK16 = tested on: CDK16; set-up: species or system human, MV4-11 + K-562 + COLO205 + SK-N-BE2 + OVCAR-8; conditions: read-out: apparent Kd, n = 1
CLK4 = tested on: CLK4; set-up: species or system human, MV4-11 + K-562 + COLO205 + SK-N-BE2 + OVCAR-8; conditions: read-out: apparent Kd; compound concentrations:100 nM and 1000 nM (sheet 'Samples'); n = 1
CSNK2A1;CSNK2A3 = tested on: CSNK2A1;CSNK2A3; set-up: species or system human, MV4-11 + K-562 + COLO205 + SK-N-BE2 + OVCAR-8; conditions: read-out: apparent Kd; compound concentrations:100 nM and 1000 nM (sheet 'Samples'); n = 1
CSNK2A2 = tested on: CSNK2A2; set-up: species or system human, MV4-11 + K-562 + COLO205 + SK-N-BE2 + OVCAR-8; conditions: read-out: apparent Kd; compound concentrations:100 nM and 1000 nM (sheet 'Samples'); n = 1
GSK3A = tested on: GSK3A; set-up: species or system human, MV4-11 + K-562 + COLO205 + SK-N-BE2 + OVCAR-8; conditions: read-out: apparent Kd, n = 1
MELK = tested on: MELK; set-up: species or system human, MV4-11 + K-562 + COLO205 + SK-N-BE2 + OVCAR-8; conditions: read-out: apparent Kd, n = 1
MYLK3 = tested on: MYLK3; set-up: species or system human, MV4-11 + K-562 + COLO205 + SK-N-BE2 + OVCAR-8; conditions: read-out: apparent Kd; compound concentrations:100 nM and 1000 nM (sheet 'Samples'); n = 1
NUAK1 = tested on: NUAK1; set-up: species or system human, MV4-11 + K-562 + COLO205 + SK-N-BE2 + OVCAR-8; conditions: read-out: apparent Kd; compound concentrations:100 nM and 1000 nM (sheet 'Samples'); n = 1
PRKAG1 = tested on: PRKAG1; set-up: species or system human, MV4-11 + K-562 + COLO205 + SK-N-BE2 + OVCAR-8; conditions: read-out: apparent Kd; compound concentrations:100 nM and 1000 nM (sheet 'Samples'); n = 1
CDK17 = tested on: CDK17; set-up: species or system human, MV4-11 + K-562 + COLO205 + SK-N-BE2 + OVCAR-8; conditions: read-out: apparent Kd, n = 1
CDK2 = tested on: CDK2; set-up: species or system human, MV4-11 + K-562 + COLO205 + SK-N-BE2 + OVCAR-8; conditions: read-out: apparent Kd, n = 1
ERCC2 = tested on: ERCC2; set-up: species or system human, MV4-11 + K-562 + COLO205 + SK-N-BE2 + OVCAR-8; conditions: read-out: apparent Kd; compound concentrations:100 nM and 1000 nM (sheet 'Samples'); n = 1
Q6ZSR9 = Q6ZSR9 (human, UniProt Q6ZSR9); set-up: species or system MV4-11 + K-562 + COLO205 + SK-N-BE2 + OVCAR-8; conditions: read-out: apparent Kd; compound concentrations:100 nM and 1000 nM (sheet 'Samples'); n = 1
Sequence of Q6ZSR9 (Q6ZSR9 whole entry, looked up): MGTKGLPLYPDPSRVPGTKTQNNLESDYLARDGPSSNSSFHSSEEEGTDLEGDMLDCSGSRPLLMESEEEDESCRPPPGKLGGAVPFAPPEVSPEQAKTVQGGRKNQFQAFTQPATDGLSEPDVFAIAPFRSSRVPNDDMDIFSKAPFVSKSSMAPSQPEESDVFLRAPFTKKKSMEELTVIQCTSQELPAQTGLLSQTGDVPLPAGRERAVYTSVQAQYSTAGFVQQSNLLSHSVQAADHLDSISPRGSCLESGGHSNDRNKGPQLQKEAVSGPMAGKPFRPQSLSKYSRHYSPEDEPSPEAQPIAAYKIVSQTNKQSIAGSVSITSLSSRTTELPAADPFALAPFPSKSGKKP

TTK = tested on: TTK; set-up: species or system human, MV4-11 + K-562 + COLO205 + SK-N-BE2 + OVCAR-8; conditions: read-out: apparent Kd; compound concentrations:100 nM and 1000 nM (sheet 'Samples'); n = 1
CDK6 = tested on: CDK6; set-up: species or system human, MV4-11 + K-562 + COLO205 + SK-N-BE2 + OVCAR-8; conditions: read-out: apparent Kd, n = 1
ICK = tested on: ICK; set-up: species or system human, MV4-11 + K-562 + COLO205 + SK-N-BE2 + OVCAR-8; conditions: read-out: apparent Kd; compound concentrations:100 nM and 1000 nM (sheet 'Samples'); n = 1
NNT = tested on: NNT; set-up: species or system human, MV4-11 + K-562 + COLO205 + SK-N-BE2 + OVCAR-8; conditions: read-out: apparent Kd; compound concentrations:100 nM and 1000 nM (sheet 'Samples'); n = 1
CDK9 = tested on: CDK9; set-up: species or system human, MV4-11 + K-562 + COLO205 + SK-N-BE2 + OVCAR-8; conditions: read-out: apparent Kd; compound concentrations: 100 nM and 1000 nM (sheet 'Samples'), CATDS: 7.0025924153680405E-2; n = 1
CDKL5 = tested on: CDKL5; set-up: species or system human, MV4-11 + K-562 + COLO205 + SK-N-BE2 + OVCAR-8; conditions: read-out: apparent Kd; compound concentrations: 100 nM and 1000 nM (sheet 'Samples'), CATDS: 0.107974532487744; n = 1
DYRK1A = tested on: DYRK1A; set-up: species or system human, MV4-11 + K-562 + COLO205 + SK-N-BE2 + OVCAR-8; conditions: read-out: apparent Kd; compound concentrations: 100 nM and 1000 nM (sheet 'Samples'), CATDS: 7.1113198150105694E-2; n = 1
GSK3B = tested on: GSK3B; set-up: species or system human, MV4-11 + K-562 + COLO205 + SK-N-BE2 + OVCAR-8; conditions: read-out: apparent Kd; compound concentrations: 100 nM and 1000 nM (sheet 'Samples'), CATDS: 0.45532128509290898; n = 1
MAPK14 = tested on: MAPK14; set-up: species or system human, MV4-11 + K-562 + COLO205 + SK-N-BE2 + OVCAR-8; conditions: read-out: apparent Kd; compound concentrations: 100 nM and 1000 nM (sheet 'Samples'), CATDS: 5.6581371759273497E-2; n = 1
MAPK7 = tested on: MAPK7; set-up: species or system human, MV4-11 + K-562 + COLO205 + SK-N-BE2 + OVCAR-8; conditions: read-out: apparent Kd; compound concentrations: 100 nM and 1000 nM (sheet 'Samples'), CATDS: 4.4821094432651497E-2; n = 1
MAPK9 = tested on: MAPK9; set-up: species or system human, MV4-11 + K-562 + COLO205 + SK-N-BE2 + OVCAR-8; conditions: read-out: apparent Kd; compound concentrations: 100 nM and 1000 nM (sheet 'Samples'), CATDS: 4.6942214024324101E-2; n = 1
NQO2 = tested on: NQO2; set-up: species or system human, MV4-11 + K-562 + COLO205 + SK-N-BE2 + OVCAR-8; conditions: read-out: apparent Kd; compound concentrations: 100 nM and 1000 nM (sheet 'Samples'), CATDS: 5.78366102928662E-2; n = 1
PRKD2 = tested on: PRKD2; set-up: species or system human, MV4-11 + K-562 + COLO205 + SK-N-BE2 + OVCAR-8; conditions: read-out: apparent Kd; compound concentrations: 100 nM and 1000 nM (sheet 'Samples'), CATDS: 5.0441088598544299E-2; n = 1
TP53RK = tested on: TP53RK; set-up: species or system human, MV4-11 + K-562 + COLO205 + SK-N-BE2 + OVCAR-8; conditions: read-out: apparent Kd; compound concentrations: 100 nM and 1000 nM (sheet 'Samples'), CATDS: 4.9816696124222203E-2; n = 1
[1] = compound concentrations:100 nM and 1000 nM (sheet 'Samples')

NS(=O)(=O)c1ccc(N/N=C2\C(=O)Nc3ccc(C(=O)NCCc4c[nH]cn4)cc32)cc1 [GW300660X]
potency estimated from few doses (CDK16; [1]): 1.01 µM | potency estimated from few doses (CLK4): 1.23 µM | potency estimated from few doses (CSNK2A1;CSNK2A3): 2.31 µM | potency estimated from few doses (CSNK2A2): 1.97 µM | potency estimated from few doses (GSK3A; [1]): 1.22 µM | potency estimated from few doses (MELK; [1]): 2.18 µM | potency estimated from few doses (MYLK3): 0.735 µM | potency estimated from few doses (NUAK1): 1.45 µM | potency estimated from few doses (PRKAG1): 1.48 µM

NS(=O)(=O)c1ccc(N/N=C2\C(=O)Nc3ccc(C(=O)NCc4ccncc4)cc32)cc1 [GSK300657X]
potency estimated from few doses (CDK16; [1]): 0.486 µM | potency estimated from few doses (CDK17; [1]): 0.957 µM | potency estimated from few doses (CDK2; [1]): 0.567 µM | potency estimated from few doses (CSNK2A1;CSNK2A3): 1.46 µM | potency estimated from few doses (CSNK2A2): 0.771 µM | potency estimated from few doses (ERCC2): 2.25 µM | potency estimated from few doses (MYLK3): 1.62 µM | potency estimated from few doses (Q6ZSR9): 2.14 µM | potency estimated from few doses (TTK): 2.1 µM

CS(=O)(=O)N1CCC(Nc2ncc(C(=O)c3c(F)cccc3F)c(N)n2)CC1 [RO4930481-000]
potency estimated from few doses (CDK16; [1]): 1.35 µM | potency estimated from few doses (CDK17; [1]): 1.47 µM | potency estimated from few doses (CDK2; [1]): 1 µM | potency estimated from few doses (CDK6; [1]): 1.75 µM | potency estimated from few doses (ICK): 1.26 µM | potency estimated from few doses (NNT): 1.11 µM

CCC(NN(C)C)=C1C(=O)Nc2ccc(C(C)=O)cc21 [BI00036838]
potency estimated from few doses (CDK16; compound concentrations: 100 nM and 1000 nM (sheet 'Samples'), CATDS: 6.3187514520784194E-2): 0.753 µM | potency estimated from few doses (CDK17; compound concentrations: 100 nM and 1000 nM (sheet 'Samples'), CATDS: 5.2851487986603697E-2): 1.21 µM | potency estimated from few doses (CDK2; compound concentrations: 100 nM and 1000 nM (sheet 'Samples'), CATDS: 4.7813901315705599E-2): 1.64 µM | potency estimated from few doses (CDK6; compound concentrations: 100 nM and 1000 nM (sheet 'Samples'), CATDS: 5.8978881187618598E-2): 0.895 µM | potency estimated from few doses (CDK9): 0.59 µM | potency estimated from few doses (CDKL5): 0.233 µM | potency estimated from few doses (DYRK1A): 0.569 µM | potency estimated from few doses (GSK3A; compound concentrations: 100 nM and 1000 nM (sheet 'Samples'), CATDS: 0.31666625502072798): 0.0273 µM | potency estimated from few doses (GSK3B): 0.015 µM | potency estimated from few doses (MAPK14): 0.999 µM | potency estimated from few doses (MAPK7): 2.06 µM | potency estimated from few doses (MAPK9): 1.75 µM | potency estimated from few doses (MELK; compound concentrations: 100 nM and 1000 nM (sheet 'Samples'), CATDS: 4.5559662583992203E-2): 1.94 µM | potency estimated from few doses (NQO2): 0.942 µM | potency estimated from few doses (PRKD2): 1.39 µM | potency estimated from few doses (TP53RK): 1.44 µM
